Test: fission yeast growth modulation, primary screen, strain 972, OD600, 24 h, no modulator (AID 1090);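 note: basal condition with compound alone and no growth modifier present; test concentration not given here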
Details: S. pombe 972 growth, higher = more signal, called active from +8 up or from −8 down

z-score, inactive:
CCOC(=O)C[C@H]1[C@H](OC(=O)Cc2ccc3c(c2)OCO3)[C@@H](NC(=O)c2ccc3ccccc3c2)c2cc(OCCCO)ccc2N1C(=O)Cc1ccc(OC)cc1 -0.366
O=C(NCc1ccccc1)c1ccc(Br)cc1[N+](=O)[O-] -1.08
CC(C)(C)OC(=O)CC[C@]1(C(=O)N2CCCCC2)N=C(c2ccc(OCCCO)cc2)O[C@H]1c1ccccc1 -3.11
C=CCNC(=O)[C@@H]1[C@H]2C(=O)O[C@H](c3ccccc3)[C@H](c3ccccc3)N2[C@H](c2ccc(OCCO)cc2)[C@@]12C(=O)N(C(=O)OCCOC)c1ccc(C#CC3(O)CCCCCC3)cc12 -1.64
CCCC=C(CCC)[C@@H](NS(=O)(=O)c1ccc(C(F)(F)F)cc1)c1ccc(-c2ccccc2)cc1 -3.21
NC(=O)NCC#Cc1ccc2c(c1)[C@]1(C(=O)N2)[C@H](C(=O)N2CCCCCCC2)[C@H]2C(=O)O[C@H](c3ccccc3)[C@H](c3ccccc3)N2[C@@H]1c1ccccc1OCCO -3.26
C=C[C@H](OC)[C@@H](OC(=O)Nc1ccc(SC)cc1)c1ccc(O)c(F)c1 -1.68
CO[C@H]1COC(=O)CC=C[C@H](C)COC(=O)[C@@H](OCc2ccccc2)C=C[C@@H]1C -1.39
CC(C)C[C@@H]1NC(=O)[C@H]2C[C@@H](C(=O)NCCCCCC[N+](C)(C)C)[C@@H](c3ccc(O)cc3)N2C1=O 0.0827
CO[C@H]1COC(=O)[C@@H](C)NC(=O)CC=C[C@@H](C)[C@H](OC)COC(=O)CC=C[C@@H]1C -2.03
C=CC[C@@]12N=C(c3ccc(OCCCO)cc3)O[C@@H]1c1ccccc1CN(Cc1ccccc1)C2=O -3.56
COc1ccc([Si](C)(C)[C@@H]2[C@@H](CC(=O)N(CCO)Cc3ccccc3)O[C@]3(C(=O)N(Cc4cccc(N5CCC5=O)c4)c4ccccc43)[C@H]2C)cc1 0.463
CN(C)CCCC[C@@H]1NC(=O)[C@@H]2C[C@H](C(=O)O)[C@H](c3ccc(O)cc3)N2C1=O -1.04
CCOC(=O)C1=CCC(c2cccc3ccccc23)N(S(=O)(=O)c2ccc(C)cc2)C1 (stereo unspecified) 1.4
CO[C@@H]1COC(=O)CC=C[C@@H](C)[C@H](OC)COC(=O)CC=C[C@H]1C -0.761
C=C(COC)/C(=C/C[C@H](OC(C)=O)c1ccc(OCCO)cc1)c1cnc2ccccc2c1 -1.49
CO[C@H]1O[C@H](CO)[C@@H](OC(=O)Nc2ccc(Oc3ccccc3)cc2)[C@H](OC(=O)Nc2ccccc2-c2ccccc2)[C@H]1OC(=O)Nc1ccccc1-c1ccccc1 1.84
CCC1=C2CN(Cc3ccccc3Br)[C@@H]([C@@H](O)Cc3ccccc3)C2C=CCC1 (stereo partly specified) -5.56
[N-]=[N+]=NCc1ccccc1C[C@@]1(C(=O)N2CCOCC2)N=C(c2ccc(OCCCO)cc2)O[C@@H]1c1ccccc1N=[N+]=[N-] -0.39
C=CC(=O)O[C@@H](Cc1ccccc1)[C@H]1C2C=CCCC=C2CN1Cc1cccc(Cl)c1 (stereo partly specified) -2.23
NC(=O)[C@H]1[C@@H]2C(=O)O[C@@H](c3ccccc3)[C@@H](c3ccccc3)N2[C@@H](c2ccc(O)cc2)[C@]12C(=O)Nc1ccc(C#CCCO)cc12 -0.196
NC(=O)NCC#Cc1ccc2c(c1)[C@]1(C(=O)N2)[C@H](C(N)=O)[C@H]2C(=O)O[C@H](c3ccccc3)[C@H](c3ccccc3)N2[C@@H]1c1ccccc1OCCO 0.742
C=CC[C@]1(C(N)=O)N=C(c2ccc(OCCCO)cc2)O[C@H]1c1ccccc1CN=[N+]=[N-] -0.881
C[N+](C)(C)CCCCNC(=O)[C@@H]1C[C@@H]2C(=O)N3CCC[C@H]3C(=O)N2[C@@H]1c1cccc(OCCO)c1 -1.74
O=C1O[C@H](c2ccccc2)[C@H](c2ccccc2)N2[C@H]1[C@@H](C(=O)Nc1nc3ccccc3s1)[C@]1(C(=O)Nc3ccc(C#CC4(O)CCCCCC4)cc31)[C@H]2c1ccc(O)cc1 -0.265
COc1ccc(C(O)C2C=CC3C(=O)N(C)C(=O)C3N2N2CCCCC2)cc1OCc1ccccc1 (stereo unspecified) -0.0814
